Reference: the supplement of paper PMC8269313

Tested on: 4T1
Experiment: % inhibition of 4T1 cell number vs DMSO control; higher = stronger growth inhibition
Conditions: 1 µM, 3 days
How it was run: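 In 96-well imaging plates whose edge wells went unused, 3000 4T1-H2B-GFP mouse breast cancer cells per well were seeded in 2% FBS medium onto plastic, denuded lung matrix, mCAF1 fibroblast-derived matrix, Matrigel (15 μg/mL) or 0.2% gelatin. Sixteen hours on, kinase inhibitors went in at 1 μM final for 3 days before formalin fixation, DAPI staining and imaging on an INCell Analyzer 2200. Counting of GFP-positive nuclei gave cell numbers, from which percent inhibition relative to control was derived.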

[1] = substrate: lung fibroblast-derived matrix
[2] = substrate: mCAF1 fibroblast-derived matrix

SMILES | % inhibition of 4T1 cell number (substrate: Matrigel) [%] | % inhibition of 4T1 cell number (substrate: gelatin) [%] | % inhibition of 4T1 cell number [1] [%] | % inhibition of 4T1 cell number [2] [%] | % inhibition of 4T1 cell number (substrate: plastic) [%]
Cn1c(O)c(-c2[nH]c3ccccc3c2N=O)c2ccc(Br)cc21 [GSK-3 Inhibitor IX, Control, MeBIO] | 3.95 | 2.35 | 16 | -1.76 | -22.7
O=C1C(=Cc2ccc(O)cc2)C2=Nc3ccccc3C2=C1C1=C2C(=Nc3ccccc32)C(=Cc2ccc(O)cc2)C1=O [Scytonemin, Lyngbya sp.] | 46.6 | 52.5 | 65.9 | 26.2 | 39.5
COc1ccc(CNc2nc(N(CCO)CCO)nc3c2ncn3C(C)C)cc1 [Cdk2 Inhibitor III] | -37 | 15.9 | 6.49 | 22 | -27.8
O=C1Cc2c([nH]c3ccc(Br)cc23)-c2ccccc2N1 [Kenpaullone] | -24.2 | -0.528 | 23.3 | 25.6 | -48.1
Cc1nc2cc3nc(-c4cccs4)cnc3cc2n1C | 47.1 | -31.4 | -7.74 | -22.1 | 37.6
O=[N+]([O-])c1ccc(-c2nc(-c3ccc(F)cc3)c(-c3ccncc3)[nH]2)cc1 | -4.18 | 12 | -11.4 | 26.1 | -60.5
Cc1cc(C=C2C(=O)C=CC2=O)cc(C)c1O | 32.9 | 68.1 | 10.9 | -26.2 | 32.3
COc1ccc2c(c1)c1c3c(c4c5ccccc5n(C)c4c1n2CC(O)CN(C)C)C(=O)NC3=O (stereo not given) | -13 | -19 | -1 | 17.9 | -42.9
COc1cc2ncnc(Nc3ccc(NC(=O)c4ccccc4)cc3)c2cc1OC [Aurora Kinase Inhibitor II] | 50.4 | 37.2 | -20.1 | -30.6 | 35.8
Cn1cc(C2=C(c3cn(CCCSC(=N)N)c4ccccc34)C(=O)NC2=O)c2ccccc21 | -9.32 | 35.1 | -2.42 | 48.6 | -25.7
O=C(c1ccccc1)c1ccc(N2CCOCC2)cc1O [DNA-PK Inhibitor V] | 58 | 77.4 | -6.09 | 54.5 | 92.7
CC(C)n1cnc2c(NCc3ccccc3)nc(NCCCO)nc21 [Bohemine] | 16.5 | 13 | 0.282 | -0.566 | -30.7
